Screens (PubChem BioAssay)
D2 ag-1: HTS Assay for Allosteric Agonists of the Human D2 Dopamine Receptor: Primary Screen for Agonists | D(2) dopamine receptor (Homo sapiens), P14416 | HEK293 T-REx D2 cells, calcium flux agonist mode | activation, % at 2 µM | 0.53% of 340,000 active;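 active = activation over 3 SD above normal in the single-dose calcium agonist read, cut at about 30% in these data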; also: 0% is about no effect
Target sequence (P14416 whole entry, looked up): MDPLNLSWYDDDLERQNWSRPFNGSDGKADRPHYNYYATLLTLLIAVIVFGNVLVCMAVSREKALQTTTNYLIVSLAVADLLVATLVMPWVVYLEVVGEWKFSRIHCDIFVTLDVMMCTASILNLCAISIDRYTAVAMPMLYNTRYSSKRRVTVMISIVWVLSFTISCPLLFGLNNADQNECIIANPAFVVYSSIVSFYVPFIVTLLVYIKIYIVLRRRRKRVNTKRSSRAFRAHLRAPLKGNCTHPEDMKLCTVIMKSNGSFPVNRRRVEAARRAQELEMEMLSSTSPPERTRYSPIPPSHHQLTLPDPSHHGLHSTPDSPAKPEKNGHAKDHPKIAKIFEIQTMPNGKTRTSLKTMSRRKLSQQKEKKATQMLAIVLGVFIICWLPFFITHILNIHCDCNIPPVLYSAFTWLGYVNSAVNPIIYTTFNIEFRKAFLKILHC
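Tetracycline-induced HEK293 T-REx cells with force-coupled D2 receptor, plated overnight at 30 C, loaded with no-wash calcium dye. After a 10 s baseline, compound was pin-added and calcium flux read kinetically for 180 s; calcium rises flagged agonists.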
D2 antagonist: HTS Assay for Allosteric Antagonists of the Human D2 Dopamine Receptor: Primary Screen for Antagonists; HEK293 TREx D2 cells, calcium flux, dopamine EC80; inhibition, % at 10 µM; 2% of 340,000 active; in the data active = inhibition above about 30%; inactive = below that, where a call was filed; also: 0% is about no effect
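Compounds are added to dye-loaded, induced HEK293 T-REx cells coupled to calcium release via D2; after a 3 min kinetic read an EC80 dopamine stimulus is given and fluorescence is recorded for 3 more min.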
D2 PAM-1: HTS Assay for Positive Allosteric Modulators of the Human D2 Dopamine Receptor: Primary Screen for Potentiators. potentiation, % at 10 µM. 0.34% of 340,000 active. HEK293 T-REx D2, calcium flux, EC20 dopamine potentiation. D(2) dopamine receptor (Homo sapiens), P14416;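 active = potentiation over 3 SD above the plate norm, cut at about 30% in these data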; also: 0% is about no effect
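Tetracycline-induced HEK293 T-REx cells force-coupled to calcium signalling expressed D2; compounds were pin-added after a 10 s baseline, read kinetically 180 s, then an EC20 dopamine challenge followed with a further 180 s calcium read.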
D2 ag-2: Beta-Arrestin HTS for Positive Allosteric Modulators of the Human D2 Dopamine Receptor: Agonists; D(2) dopamine receptor (Homo sapiens), P14416; AID 624465, 2012; activation, % (concentration not given with the values); DiscoveRx PathHunter D2 beta-arrestin, luminescence, 90 min; 100% = 57 uM dopamine signal; 0.084% of 360,000 active; in the data active = activation above about 40%; inconclusive = between about 15% and that limit
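DiscoveRx PathHunter D2 beta-arrestin cells (2,100/well) attached overnight, then compound-stimulated 90 min at 37 C in HBSS/10 mM HEPES/0.1% Tween-20 buffer; beta-galactosidase complementation read by luminescence after 1 h at ambient temperature. Dopamine 57 uM final (EC100) as control.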
D2 PAM-2: Beta-Arrestin HTS for Positive Allosteric Modulators of the Human D2 Dopamine Receptor: Potentiators | D(2) dopamine receptor (Homo sapiens), P14416 | DiscoveRx D2 beta-arrestin cells, luminescence, 90 min; 100% = 57 uM dopamine signal | potentiation, % (concentration not given with the values) | 0.23% of 360,000 active; in the data active = potentiation above about 50%; inconclusive = mostly about 30% to 49%
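PathHunter beta-arrestin assay in DiscoveRx D2 cells. Compounds were added with an EC20 of dopamine (50 nM final) for 90 min at 37 deg C. Luminescence was read 1 h after detection reagent, with 57 uM dopamine as the EC100 control.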
Numbers without * were called inactive; ? = inconclusive; . = no result given. The list is not random: actives were taken first. Their share in the collection is about 2.4%.

SMILES | D2 ag-1 | D2 antagonist | D2 PAM-1 | D2 ag-2 | D2 PAM-2
O=C1CC(c2ccc(S(=O)(=O)NCc3ccccc3)cc2)CN1 (centres undefined) | 0 | 1 | 4 | -2 | -1
CCC(C(=O)Nc1cc(Cl)ccc1OC)c1ccccc1 (centres undefined) | 0 | 4 | 11 | -4 | -9
COc1ccc([N+](=O)[O-])cc1NC(=O)C(C)OC(=O)Cn1[nH]c(=O)c2ccccc2c1=O (centres undefined) | 0 | 36* | -1 | -6 | -6
Cc1ccc(S(=O)(=O)CCC(=O)Nc2nnc(-c3ccco3)o2)cc1 | 0 | 6 | -6 | -2 | -1
CN(C)c1oc(COc2ccc(F)cc2)nc1C#N | -1 | 0 | 12 | -1 | -11
COC(=O)c1ccc(NC(=S)Nc2ccc(O)cc2)cc1 | 1 | -5 | 9 | 7 | -3
COC(=O)CC(C(=O)Nc1cc(C(=O)OC)cc(C(=O)OC)c1)N1CCN(C)CC1 (centres undefined) | . | . | . | 0 | -8
Cc1ccc2c(Cl)c(C(=O)Nc3ccc4c(c3)OCO4)sc2c1 | 1 | 34* | 3 | 1 | -2
CC(=O)N1CCN(S(=O)(=O)c2cccc(C(=O)Nc3ccc(C)cn3)c2)CC1 | 0 | -2 | 2 | 1 | 3
Cc1ccc2c(c1)C1CN(C)CCC1N2Sc1ccccc1[N+](=O)[O-] (centres undefined) | -2 | 43* | -22 | -8 | -19
N#Cc1c2c(c(Nc3ccc(O)cc3)n3c1nc1ccccc13)CCC2 | -1 | 14 | 17 | ? | 68*
CN(Cc1ccccc1)C(=C(Cl)Cl)/C(=C1/NCCN1C)[N+](=O)[O-] | 0 | 7 | 2 | -1 | -7
C=CCN(C(=O)c1csnn1)C(C(=O)NCc1ccc(F)cc1)c1ccccc1 (centres undefined) | 0 | 52* | 19 | 0 | -1
CCN(CC(N)=O)S(=O)(=O)c1ccc(F)cc1 | 1 | 6 | -11 | 2 | -2
COc1cccc2c1OC1(C)CC2/C(=C(\C)O)C(=O)N1 (centres undefined) | 0 | 51* | 8 | -1 | -6
O=C1c2ccccc2NC(c2ccco2)N1NS(=O)(=O)c1ccccc1 (centres undefined) | 2 | 33* | 2 | 0 | 0
Cc1[nH]n(-c2ccccc2)c(=O)c1/C=N/N(C)c1ccccc1 | -1 | -15 | -6 | 10 | 74*
CCOC(=O)CNC(c1ccccc1)c1cc(Br)ccc1NC(=O)CCN1CCOCC1 (centres undefined) | 0 | 38* | -27 | -7 | -21
COc1cc(C(=O)OCC(=O)Nc2ccccc2C(=O)NC2CC2)c([N+](=O)[O-])cc1OC | 0 | 34* | -10 | -1 | 0
CNc1snc(C)c1C(=O)OCC(=O)N(C)c1ccccc1 | 1 | -13 | 24 | -3 | 1
Cc1c(NC(=O)CSc2ccccc2F)c(=O)n(-c2ccccc2)n1C | -1 | -16 | 46* | -3 | 0
NS(=O)(=O)c1ccc(CCNC(=O)COc2ccc3c4c(c(=O)oc3c2)CCC4)cc1 | 0 | 5 | 40* | -1 | -14
Cc1ccc(OCCCN(C)C)c(Br)c1 | 0 | 37* | 8 | -2 | -18
N#Cc1ccsc1NC(=O)CN1C(=O)NC2(CCCC2)C1=O | 0 | 40* | -20 | . | .
COc1cc(C(=O)Nc2ccc(S(=O)(=O)NC(C)C)cc2)cc(OC)c1OC | 0 | 31* | 0 | 2 | -6
SMILES | D2 ag-1 | D2 antagonist | D2 PAM-1 | D2 ag-2 | D2 PAM-2
CN=C1S/C(=C\c2cn(CC(=O)OC)c3ccccc23)C(=O)N1C | 2 | -4 | -3 | -2 | -10
S=C1NCCC12C(=S)Nc1ccccc12 (centres undefined) | . | . | . | -5 | -6
COCC1CCCN(Cc2nc(Cc3ccccc3)no2)C1 (centres undefined) | 0 | -3 | 0 | 5 | -12
Cc1cc(NC(=O)CSc2nccn2C)n(-c2ccccc2)n1 | . | . | . | -11 | -4
Cc1cccc(C)c1NC(=O)CN1C(=O)N(C)Cc2ccccc21 | 0 | 45* | -2 | 0 | -2
COc1ccc(N2CCN(CCCNC(=O)C3CCC(CNc4nc(=S)[nH]c5ccccc45)CC3)CC2)cc1 (centres undefined) | -1 | 26 | -16 | 1 | -1
COc1cccc(-n2c(SCc3ccc(F)cc3)nc3c([nH]c4ccccc43)c2=O)c1 | 0 | . | 11 | . | .
Cc1cc(C)c(S(=O)(=O)N2CCOC2CNC(=O)C(=O)NCc2ccncc2)c(C)c1 (centres undefined) | 0 | -9 | 4 | 1 | -16
CCC(COC)Oc1cc(NCc2ccccc2)c2ncn(C(C)C)c2c1 (centres undefined) | 0 | -5 | 15 | 65* | 2
Cc1ccc(CNc2ccc(O)cc2)cc1 | 1 | -6 | . | ? | 70*
CCC1CN2CCc3cc(OC)c(OC)cc3C2CC1CC1c2cc(OC)c(OC)cc2CCN1C(=O)C(Cc1c[nH]c2ccccc12)NC(=O)OC(C)(C)C (centres undefined) | . | . | . | -1 | -25
O=C(NC1CC1)C1=C[C@H](c2ccc3c(c2)OCO3)C[C@H](OCc2ccc(CO)cc2)O1 | 0 | 13 | -3 | -2 | -11
COc1ccc(NC(=S)N(CCCN2CCC(C)CC2)Cc2cccs2)cc1Cl | 0 | 5 | -8 | -3 | -22
O=C(NC1CCN(Cc2ccc3ccccc3c2)CC1)c1ccccc1 | -2 | 51* | -23 | -3 | -34
Cc1ccc2cc(CN(Cc3ccco3)C(=O)C3CCCCC3)c(=O)[nH]c2c1C | -1 | 0 | 2 | -4 | -1
CC(=O)Nc1ccc(C)cc1NC(C)=O | -1 | 35* | -5 | -3 | 6
CN(c1ccccc1)S(=O)(=O)c1cccc(C(=O)NCc2ccccc2CN2CCCC2)c1 | 0 | 39* | -31 | -2 | -33
CC(C)N1CCc2c(sc(NC(=S)NC(=O)c3ccccc3)c2C#N)C1 | 3 | 1 | 1 | -9 | -9
Cn1c(C(=O)Nc2ccc3c(c2)OCO3)cc2c(=O)n(C)c3ccccc3c21 | -1 | 15 | 31* | -1 | -1
Cc1c(N2C(=O)CSC2c2ccccc2)c(=O)n(-c2ccccc2)n1C (centres undefined) | 0 | 16 | -6 | 2 | -12
